The values below come from article PMC5869772, “Quantitative profiling of BATF family proteins/JUNB/IRF hetero-trimers using Spec-seq”.

Common to all, as to assay: Spec-seq (EMSA and sequencing of bound and unbound bands); 100 nM BATFx-JUNB, 1 uM dsDNA library, 50 mM K acetate, 20 mM Tris-acetate, 10 mM Mg acetate, 100 ug/ml BSA, pH 7.9, 10% glycerol, 30 min on ice; native 9% PAGE at 4 C; low values mean tight binding
Common to all, as to settings: protein: recombinant;recombinant; tags: N-terminal mCherry-TEV, cleaved off;C-terminal 6His; copies: 1;1; dsDNA, one strand shown
On the technique in general: In EMSA bound probe runs differently from free probe, usually more slowly.

One test concerns the target T1, BATF;JUNB (human;human, UniProt Q16520;P17275 1-125;148-347, |).
T1 sequence 1: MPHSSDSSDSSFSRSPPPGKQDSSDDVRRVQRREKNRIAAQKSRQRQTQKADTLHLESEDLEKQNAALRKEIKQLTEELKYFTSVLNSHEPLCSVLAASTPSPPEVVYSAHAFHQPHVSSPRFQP
T1 sequence 2: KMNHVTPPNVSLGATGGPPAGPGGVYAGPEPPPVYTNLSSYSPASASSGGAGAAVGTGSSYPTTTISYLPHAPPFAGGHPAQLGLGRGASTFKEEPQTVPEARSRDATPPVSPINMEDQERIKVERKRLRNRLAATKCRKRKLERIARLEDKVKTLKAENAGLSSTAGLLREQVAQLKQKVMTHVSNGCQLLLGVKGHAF
An outline of the steps: (§1)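 The protein, at 100 nM, was incubated with 1 μM double-stranded degenerate DNA library for 30 min on ice in NEB Cutsmart buffer with 10% glycerol, then resolved by native 9% PAGE at 4 °C. Excised bound and unbound bands were PCR-barcoded and Illumina-sequenced, and each sequence's relative binding energy in kT is −ln of its bound/unbound read-count ratio.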

The target in a further test is T2, BATF2 (bZIP);JUNB (human;human, UniProt Q8N1L9;P17275 1-142;148-347, |).
T2 sequence 1: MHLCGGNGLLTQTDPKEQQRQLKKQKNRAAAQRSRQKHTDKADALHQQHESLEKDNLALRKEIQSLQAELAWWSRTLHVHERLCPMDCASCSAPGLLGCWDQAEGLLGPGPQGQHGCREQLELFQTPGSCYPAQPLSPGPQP
T2 sequence 2: T1 sequence 2
A digest of the protocol:
as §1

A further test deals with T3, BATF3;JUNB (human;human, UniProt Q9NR55;P17275 1-127;148-347, |).
T3 sequence 1: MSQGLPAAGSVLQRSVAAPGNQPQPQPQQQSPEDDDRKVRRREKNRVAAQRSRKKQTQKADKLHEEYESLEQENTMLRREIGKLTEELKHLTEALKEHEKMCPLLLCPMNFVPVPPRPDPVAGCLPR
T3 sequence 2: T1 sequence 2
An outline of the steps:
as §1

With “GATAGTCTCATTTTCACCCCGTGAAATGAGGCATTTGTTCCATTACAGTATCTGT”, the values for the binding signal with BATF;JUNB, with BATF2 (bZIP);JUNB and with BATF3;JUNB were 0.568 kT, 1.08 kT and 0.744 kT, respectively.
With “GATAGTCTCATTTTCACCCCGTGAAATGAGTAAGTTGTTCCATTACAGTATCTGT”, the binding signal with BATF;JUNB is -0.362 kT; with BATF2 (bZIP);JUNB it was 0.572 kT; with BATF3;JUNB, 0.139 kT.
As to “GATAGTCTCATTTTCACCCCGTGAAATGAGTTACTTGTTCCATTACAGTATCTGT”, the binding signal with BATF;JUNB came out at 0.198 kT; with BATF2 (bZIP);JUNB it was 0.967 kT; with BATF3;JUNB, 0.809 kT.
Consider “GATAGTCTCATTTTCACCCCGTGAAATGAGACACTTGTTCCATTACAGTATCTGT”, for which the binding signal in the test with BATF;JUNB turned out to be 0.71 kT; with BATF2 (bZIP);JUNB, 1.71 kT; with BATF3;JUNB, 1.3 kT.
For “GATAGTCTCATTTTCACCCCGTGAAAACGAGTCATTGTTCCATTACAGTATCTGT” the same measures were -0.809 kT, -0.0168 kT and -0.328 kT.
For the sequence “GATAGTCTCATTTTCACCCCGTGAAATGAGTCGATTGTTCCATTACAGTATCTGT”, the binding signal with BATF;JUNB is -0.215 kT; with BATF2 (bZIP);JUNB it was 1.01 kT; with BATF3;JUNB, 0.391 kT.
Regarding “GATAGTCTCATTTTCACCCCGTGAAATGAGTCAATTGTTCCATTACAGTATCTGT”, the binding signal with BATF;JUNB was -0.554 kT; in the test with BATF2 (bZIP);JUNB it was 0.156 kT; with BATF3;JUNB it was -0.486 kT.
The matching figures for “GATAGTCTCATTTTCACCCCGTGAAATAAGTCATTTGTTCCATTACAGTATCTGT”: -0.248 kT, 0.152 kT and -0.202 kT.
Turning to “GATAGTCTCATTTTCACCCCGTGAAACGGAGTCATTGTTCCATTACAGTATCTGT”, the binding signal with BATF;JUNB was -0.207 kT; in the test with BATF2 (bZIP);JUNB it was 0.313 kT; with BATF3;JUNB, 0.06 kT.
Regarding “GATAGTCTCATTTTCACCCCGTGAAATAGAGTCATTGTTCCATTACAGTATCTGT”, the results for the binding signal with BATF;JUNB, with BATF2 (bZIP);JUNB and with BATF3;JUNB were -0.357 kT, 0.163 kT and -0.29 kT, respectively.
“GATAGTCTCATTTTCACCCCGTGAAAGGACTCATTTGTTCCATTACAGTATCTGT”: the binding signal came to 0.219 kT in the test with BATF;JUNB, 0.9 kT with BATF2 (bZIP);JUNB and 0.665 kT with BATF3;JUNB.
As to “GATAGTCTCATTTTCACCCCGTGAAATAACTCATTTGTTCCATTACAGTATCTGT”, the binding signal is -0.0626 kT with BATF;JUNB, 0.612 kT with BATF2 (bZIP);JUNB and 0.332 kT with BATF3;JUNB.
